The results in this text go back to PubChem BioAssay AID489012 (National Center for Advancing Translational Sciences (NCATS), 2010).

Inconclusive results are not listed. A call without a number means that no potency is given here. Activity calls are given as the source filed them. The call rests on the fitted dose curve; in most records, active means well fitted activation curve with a large enough effect; inconclusive means small, poorly fitted or top-dose-only effect; inactive means no such curve, though single readings can be large or run the other way.
Potency means the concentration at half of the fitted maximal effect.

Sequence of Relaxin receptor 1 (Homo sapiens) (Q9HBX9 whole entry, looked up): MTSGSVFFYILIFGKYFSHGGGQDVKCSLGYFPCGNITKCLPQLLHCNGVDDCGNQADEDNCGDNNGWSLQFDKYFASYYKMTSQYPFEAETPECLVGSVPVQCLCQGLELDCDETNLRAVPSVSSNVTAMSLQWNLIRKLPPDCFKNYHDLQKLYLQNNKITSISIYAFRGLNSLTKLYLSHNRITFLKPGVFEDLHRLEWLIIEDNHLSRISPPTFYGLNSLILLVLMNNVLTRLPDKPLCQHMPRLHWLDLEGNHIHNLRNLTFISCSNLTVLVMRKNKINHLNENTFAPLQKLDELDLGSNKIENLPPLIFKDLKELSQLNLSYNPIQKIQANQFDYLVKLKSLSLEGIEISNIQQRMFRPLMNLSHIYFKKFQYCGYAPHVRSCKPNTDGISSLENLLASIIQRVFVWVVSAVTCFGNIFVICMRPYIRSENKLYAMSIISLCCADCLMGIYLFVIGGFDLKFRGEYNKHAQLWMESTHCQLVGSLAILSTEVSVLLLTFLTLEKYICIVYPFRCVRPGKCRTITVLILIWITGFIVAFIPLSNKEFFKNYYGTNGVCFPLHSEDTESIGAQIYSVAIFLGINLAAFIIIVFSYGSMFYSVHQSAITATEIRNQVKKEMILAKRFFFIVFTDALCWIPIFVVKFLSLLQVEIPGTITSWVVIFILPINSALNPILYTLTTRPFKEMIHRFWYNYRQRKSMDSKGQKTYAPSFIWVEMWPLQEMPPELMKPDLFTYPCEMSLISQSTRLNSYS

The assay has as its target Relaxin receptor 1 (Homo sapiens) (UniProt Q9HBX9). Briefly: qHTS Assay for Agonists of the Relaxin Receptor RXFP1: RXFP1 Hit Validation. Further: nearly all actives have a fitted effect of over 65% in size.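 On activation: cAMP rise lowers the TR-FRET signal in lysed cells with PDE4 inhibitor present.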 Conditions: HEK293T-RXFP1 cAMP TR-FRET, 30 min; series mostly up to 115 µM. An excerpt: NIH Chemical Genomics Center [NCGC] NIH Molecular Libraries Probe Production Centers Network [MLPCN] MLPCN Grant: R03 MH085705-01A1 Assay Submitter (PI): Alexander Agoulnik NCGC Assay Overview: The relaxin hormone is involved in the variety of biological functions in normal tissues and diseases. The role of relaxin is well-established in female reproduction and parturition, mammary gland and endometrial development, maintenance of myometrial quiescence during pregnancy. Relaxin signaling through its G protein-coupled receptor (GPCR) RXFP1 results in ECM remodeling through regulation of collagen deposition, cell invasiveness, proliferation and overall tissue homeostasis. […] Recombinant human relaxin (rhRlx) is currently being tested in clinical trials as a protective agent in congestive heart failure, in treating severe preeclampsia, and as an anti-fibrotic agent in systemic sclerosis. Upon relaxin binding RXFP1 activation leads to the activation of adenylate cyclase (AC) via Gs. cAMP will activate PKA, which phosphorylates many signaling proteins. Thus, detection of cAMP increase is an easy and reliable indication of relaxin receptor activation. To screen for agonists of the relaxin receptor, a HEK293T cell line stably transfected with RXFP1 was used. RXFP1 activation was assayed by changes in cAMP levels as detected with a time-resolved fluorescence energy transfer (TR-FRET) cAMP detection kit.
NCGC Assay Protocol Summary: This is a cell-based assay for cAMP second messenger response to screen for agonists of the RXFP1 receptor. The assay was conducted in the presence of a PDE4 inhibitor (Ro 20174). The cells were lysed and the cAMP levels were measured with a TR-FRET cAMP kit. Presence of cAMP in the cell lysate disrupts binding between the cryptate-labeled anti-cAMP and d2-labeled cAMP pair, leading to a decrease in the TR-FRET signal. Data were normalized to the controls for basal activity (buffer only) and 100% activity (29 nM porcine relaxin). The EC50 values were determined from concentration-response data modeled with the standard Hill equation 1536-well assay protocol for the HEK293 RXFP1 cAMP assay: (1) Add 3 ul HEK293 RXFP1 cell culture. 2000 cells/well in DMEM/F12, 10% FBS, 1x Pen/Strep (dispensed offline with MultiDrop Combi). (2) Incubate 16-24 hr at 37C, 5% CO2. (3) Add 1 ul 400uM Ro20174 in DPBS, 0.05% BSA, 0.005% Tween 20. (3) Add 23 nl compounds in DMSO solution. Final concentration was 0.5 - 58 uM. (4) Incubate 30 min at 37C, 5% CO2. (5) Add 1 ul cAMP-d2 in lysis buffer (HTRF cAMP HiRange kit, CisBio). (6) Add 1 ul anti-cAMP antibody-cryptate in lysis buffer (HTRF cAMP HiRange kit, CisBio). (7) Incubate 30 min at room temperature. […] Keywords: relaxin, RXFP1, RXFP2, G-protein coupled receptor, cAMP, agonist, high throughput screening, MLSMR, MLSCN, NIH Roadmap, qHTS and NCGC
Consider `CC(=O)Nc1c2c3c(cccc3n(C)c1=O)C(=O)c1ccccc1-2`, for which the Potency entry was “inactive”.
For `O=C(Nc1ccccc1C(=O)Nc1ccc(F)cc1)c1ccco1`, the Potency result is “inactive”.
Regarding `O=C(Nc1ccccc1C(=O)Nc1ccccc1)c1ccco1`, the Potency result is “inactive”.
For `COC(=O)c1c(N2C(=O)CC(Sc3ncccc3C(=O)O)C2=O)sc(C)c1C` (stereo not given) the value was “inactive”.
For `COCCNC(=O)NC(=O)COC(=O)C12CC3CC(CC(NC(C)=O)(C3)C1)C2`, the Potency entry is “inactive”.
Turning to `Cn1c2c(c(=O)n3ncnc13)CCCC2`, the Potency entry is “inactive”.
For `O=C(Cn1cnc2c(nnn2-c2ccc(F)cc2)c1=O)NCC1CCCO1` (stereo not given) the value was 8.7 µM (active); for `Cc1cccn2c(=O)c3cc(C(=O)NCCN4CCOCC4)c(=N)n(CCCN4CCOCC4)c3nc12`, “inactive”.
The result for `Cn1c(=O)c2c(nc(SCC(=O)N3CCOCC3)n2C)n(C)c1=O` reads “inactive”.
For the compound `CCN(CC)S(=O)(=O)c1cccc(N=Nc2c(O)c3ccccc3oc2=O)c1`, the Potency was 21.9 µM (active).
For `CCCc1nc(SCC(=O)NCC2CCCO2)c2c(=O)n(C)c(=O)n(C)c2n1` (stereo not given) the value was “inactive”.
As for `COc1ccc(C(=O)Nc2ccc(S(=O)(=O)Nc3onc(C)c3C)cc2)c(OC)c1`, the Potency was 5.95 µM (active).
For `CC1CCCCN1C(=O)c1ccccc1NC(=O)c1ccco1` (stereo not given) the value was “inactive”; for `O=C(Nc1ccccc1C(=O)NCc1ccc(Cl)cc1)c1ccco1`, “inactive”; for `Cc1cc(C(=O)COC(=O)Cn2cnc3c2c(=O)n(C)c(=O)n3C)c(C)n1C`, 30.9 µM (active).
The result for `CN(Cc1ccccc1)C(=O)c1ccccc1NC(=O)c1ccco1` reads “inactive”; that for `C=CCOc1c(Cl)cc(CNc2ccc(N(C)C)cc2)cc1OC`, “inactive”; that for `CC(C)C(=O)Nc1ccc(Nc2ccccc2)cc1`, “inactive”.
In the case of `Cc1ccccc1NC(=O)c1ccccc1NC(=O)c1ccco1`, the Potency result was “inactive”.
For the compound `Cc1cccn2c(=O)c(/C=C3\SC(=S)NC3=O)c(NCCCN3CCOCC3)nc12`, the Potency is 7.74 µM (active).
The result for `O=C(CSc1ccc2nnc(-c3ccncc3)n2n1)NCC1CCCO1` (stereo not given) reads “inactive”; that for `Cc1cc(C)nc(NS(=O)(=O)c2ccc(NC(=O)c3nn(-c4ccccc4)ccc3=O)cc2)n1`, 24.5 µM (active); that for `COC(=O)CCNC(=O)Cn1cnc2sc3c(c2c1=O)CCCC3`, “inactive”.
`CN(C)c1ccc2nc3c(=O)[nH]c(=O)nc-3n(CC(O)C(O)C(O)CO)c2c1` (stereo not given): the Potency entry was “inactive”.
Regarding `CCOC(=O)c1sc(NC(=O)CCc2ccc(OC)cc2)nc1C`, the Potency is 15.4 µM (active).
For `O=C(O)c1ccc(N2C(=O)c3cccc4c(C(=O)O)ccc(c34)C2=O)cc1` the value was “inactive”; for `Cc1c(CCOC(=O)c2cc([N+](=O)[O-])ccc2Cl)sc[n+]1CCCCS(=O)(=O)[O-]`, “inactive”; for `CCN(c1ccccc1)S(=O)(=O)c1ccc(OC)c(NC(=O)C2CC(=O)N(Cc3ccccc3)C2)c1` (stereo not given), “inactive”.
For `Cc1cc(NC(=O)CSc2ncnc3c2cnn3-c2cccc(Cl)c2)no1` the value was “inactive”.
The result for `CCN(CC)c1ccc(S(=O)(=O)N2CCOCC2)cc1NC(=O)CSc1nncn1C` reads 12.3 µM (active).
Turning to `COc1ccc(CCn2c(=N)c(C(=O)NCC3CCCO3)cc3c(=O)n4cccc(C)c4nc32)cc1` (stereo not given), the Potency result is “inactive”.
The result for `COC(=O)c1c(NC(=O)c2cccc(N3C(=O)CCC3=O)c2)sc2c1CCN(C(C)=O)C2` reads “inactive”; that for `O=C(O)c1cc(-c2ccco2)nc2ccc(Br)cc12`, 19.4 µM (active).
For `CCc1cc2c(=O)nc3n(c2s1)Cc1ccccc1/C3=C(/O)c1cccc([N+](=O)[O-])c1` the value was 5.3 µM (active).
The result for `O=c1oc2cc(O)c(Cl)cc2c2ccccc12` reads 6.9 µM (active).
For the compound `COC(=O)Cn1cnc2c(C#N)c3n(c2c1=O)CCCCC3`, the Potency was 13.8 µM (active).
The result for `Cn1c(N)c(C(=O)CSc2nnc(NC3CCCCC3)s2)c(=O)n(C)c1=O` reads “inactive”; that for `CCOC(=O)CSc1nc(=O)n2cc(C)ccc2n1`, “inactive”.
For `CCCC(=O)Nc1ncnc2c1ncn2[C@@H]1O[C@@H]2COP(=O)(O)O[C@H]2[C@H]1OC(=O)CCC` the value was 0.774 µM (active); for `O=C(Nc1ccccc1C(=O)NC1CCCCC1)c1ccco1`, “inactive”.
